In general, AC50 refers to the concentration at which the activity in the assay is half-maximal.

Assay [1] deals with chicken Estrogen Receptor (ESR1), ESR1 (gene 396099) (UniProt P06212). Briefly: ATG_chERa_XSP1: Attagene TRANS-FACTORIAL Multi-Species (XSP1) HepG2 Assay for chicken Estrogen Receptor (ESR1) (AID 2283779). A digest of the protocol: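 HepG2 cells transiently transfected with multiplexed GAL4-UAS reporter units expressing chimeric NR-Gal4 proteins; 3 nM 6-alpha-fluorotestosterone present. Reporter mRNA measured 24 h after dosing by RT-PCR, FAM labelling, HpaI digest and capillary electrophoresis; gain of signal versus DMSO.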

In assay [2] the test system is turtle Estrogen Receptor (ESR1), gene 101933533. Nature of the assay: ATG_trERa_XSP1: Attagene TRANS-FACTORIAL Multi-Species (XSP1) HepG2 Assay for turtle Estrogen Receptor (ESR1) (AID 2283781). The essentials:
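HepG2 cells transiently transfected with GAL4-UAS reporter units and chimeric NR-Gal4 constructs, dosed for 24 h with 3 nM 6-alpha-fluorotestosterone present. Reporter mRNA was quantified by RT-PCR, fluorescent labelling and capillary electrophoresis, with gain of signal fitted relative to DMSO.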

Assay [3] can be described thus: ATG_M_19_XSP1: Attagene TRANS-FACTORIAL Multi-Species (XSP1) HepG2 Assay for M19 Transcription Factor (Internal Marker) (AID 2283798). A digest of the protocol:
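HepG2 cells transiently transfected with multiplexed GAL4-UAS reporter units, dosed 24 h with 3 nM 6-alpha-fluorotestosterone present for partial AR stimulation. Reporter mRNA measured by RT-PCR with capillary electrophoresis; gain-of-signal fitted relative to DMSO.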

Assay [4] in a line: ATG_M_32_XSP1: Attagene TRANS-FACTORIAL Multi-Species (XSP1) HepG2 Assay for M32 Transcription Factor (Internal Marker) (AID 2283799). A digest of the protocol: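 HepG2 cells transiently transfected with multi-species TRANS reporter units, dosed 24 h with 3 nM 6-alpha-fluorotestosterone present. Internal-marker reporter mRNA quantified by RT-PCR and capillary electrophoresis; positive-direction fit versus DMSO.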

Assay [5] deals with zebrafish Peroxisome Proliferator-activated Receptor gamma (PPARg), gene 557037. Nature of the assay: ATG_zfPPARg_XSP1: Attagene TRANS-FACTORIAL Multi-Species (XSP1) HepG2 Assay for zebrafish Peroxisome Proliferator-activated Receptor gamma (PPARg) (AID 2283801). The essentials: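 HepG2 cells transiently transfected with GAL4-UAS reporter units including a zebrafish PPARg–GAL4 chimera, dosed 24 h with 3 nM 6-alpha-fluorotestosterone present. Reporter mRNA quantified by RT-PCR, FAM labelling, HpaI digestion and capillary electrophoresis; induction versus DMSO.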

Assay [6] concerns turtle Thyroid Hormone Receptor, alpha (TRa), gene 101949057. Briefly: ATG_trTRa_XSP1: Attagene TRANS-FACTORIAL Multi-Species (XSP1) HepG2 Assay for turtle Thyroid Hormone Receptor, alpha (TRa) (AID 2283806). The essentials:
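HepG2 cells transiently transfected with GAL4-UAS reporter units and chimeric receptor-Gal4 constructs, with 3 nM 6-alpha-fluorotestosterone present. Reporter mRNA was quantified 24 h after dosing by RT-PCR, 6-FAM labelling and capillary electrophoresis; gain of signal versus DMSO.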

Assay [7] concerns the target zebrafish Thyroid Hormone Receptor alpha (TRa), thraa (gene 30670) (UniProt Q98867). Briefly: ATG_zfTRa_XSP1: Attagene TRANS-FACTORIAL Multi-Species (XSP1) HepG2 Assay for zebrafish Thyroid Hormone Receptor alpha (TRa) (AID 2283807). The essentials: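 HepG2 cells transiently transfected with GAL4-UAS reporter units including a zebrafish TRa–Gal4 chimera, dosed 24 h with 3 nM 6-alpha-fluorotestosterone present. Reporter mRNA quantified by RT-PCR and capillary electrophoresis; gain versus DMSO.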

The target of assay [8] is human Thyroid hormone Receptor beta (TRb), THRB (gene 7068) (UniProt P10828). Nature of the assay: ATG_hTRb_XSP1: Attagene TRANS-FACTORIAL Multi-Species (XSP1) HepG2 Assay for human Thyroid hormone Receptor beta (TRb) (AID 2283808). The essentials:
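HepG2 cells transiently transfected with reporter units driving GAL4-UAS reporters for chimeric NR-Gal4 proteins; 24 h chemical exposure with 3 nM 6-alpha-fluorotestosterone present. Reporter mRNA quantified by RT-PCR and capillary electrophoresis, gain of signal versus DMSO.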

Assay [9] has as its target zebrafish Thyroid Hormone Receptor beta (TRb), thrb (gene 30607) (UniProt Q9PVE4). Nature of the assay: ATG_zfTRb_XSP1: Attagene TRANS-FACTORIAL Multi-Species (XSP1) HepG2 Assay for zebrafish Thyroid Hormone Receptor beta (TRb) (AID 2283809). The essentials: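 HepG2 cells transiently transfected with multiplexed GAL4-UAS reporter units expressing chimeric zebrafish TRb–Gal4. Dosed 24 h with 3 nM 6-alpha-fluorotestosterone present; reporter mRNA measured by RT-PCR, HpaI digestion and capillary electrophoresis; gain of signal versus DMSO.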

Assay [10] has as its system zebrafish Estrogen Receptor (ER2b), gene 317733. Nature of the assay: ATG_zfER2b_XSP2: Attagene TRANS-FACTORIAL Multi-Species (XSP2) HepG2 Assay for zebrafish Estrogen Receptor (ER2b) (AID 2283823).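 Note: fitted upward as reporter gain over DMSO so potency reflects activation.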 A digest of the protocol: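 Reporter transcripts quantified by RT-PCR, fluorescent labelling and capillary electrophoresis after 24 h dosing of transfected HepG2 expressing zebrafish ER2b-GAL4 fusion. Medium contained 3 nM 6-alpha-fluorotestosterone plus 1.5 nM norgestrel; DMSO baseline.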

The nature of assay [11]: ATG_M_32_XSP2: Attagene TRANS-FACTORIAL Multi-Species (XSP2) HepG2 Assay for M19 Transcription Factor (Internal Marker) (AID 2283826). A digest of the protocol:
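HepG2 cells transiently transfected with GAL4-UAS reporter units; XSP2 panel included 3 nM 6-alpha-fluorotestosterone and 1.5 nM norgestrel for androgen receptor stimulation. Reporter mRNA read 24 h post-dosing by RT-PCR/capillary electrophoresis; fitted upward versus DMSO.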

In assay [12] the test system is frog Estrogen Receptor (ER2), gene 100174814. Briefly: ATG_frER2_XSP2: Attagene TRANS-FACTORIAL Multi-Species (XSP2) HepG2 Assay for frog Estrogen Receptor (ER2) (AID 2283828). The essentials:
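Human liver HepG2, transient MRTU transfection (TRANS format, exogenous NR–Gal4). 24 h cpd exposure. Total RNA → RT → PCR → FAM label → HpaI cut → CE. Positive direction vs DMSO.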

Assay [13] addresses zebrafish Thyroid Hormone Receptor alpha (TRa), thraa (gene 30670) (UniProt Q98867). Nature of the assay: ATG_zfTRa_XSP2: Attagene TRANS-FACTORIAL Multi-Species (XSP1) HepG2 Assay for zebrafish Thyroid Hormone Receptor alpha (TRa) (AID 2283832).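 Note: actives raise zebrafish TRa-Gal4 reporter transcript above DMSO baseline.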 The essentials:
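HepG2 cells transiently transfected with multiplexed GAL4-UAS reporter units expressing chimeric NR-Gal4 proteins; 24 h after dosing, reporter mRNA measured by RT-PCR, FAM labelling, HpaI digestion and capillary electrophoresis; gain of signal versus DMSO baseline.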

Assay [14] concerns turtle Thyroid Hormone Receptor, alpha (TRa), gene 101949057. Nature of the assay: ATG_trTRa_XSP2: Attagene TRANS-FACTORIAL Multi-Species (XSP1) HepG2 Assay for turtle Thyroid Hormone Receptor, alpha (TRa) (AID 2283834).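 Note: hits raise reporter mRNA over the DMSO baseline so AC50 marks activators.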 A digest of the protocol: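 HepG2 cells transiently transfected with GAL4-UAS reporter units for chimeric turtle TRa-Gal4; mRNA measured 24 h after dosing by RT-PCR and capillary electrophoresis fluorescence, gain of signal fitted against DMSO.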

For assay [15], the target named is human Thyroid hormone Receptor alpha (TRa), THRA (gene 7067) (UniProt P10827). Briefly: ATG_hTRa_XSP2: Attagene TRANS-FACTORIAL Multi-Species (XSP2) HepG2 Assay for human Thyroid hormone Receptor alpha (TRa) (AID 2283838). A digest of the protocol: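 HepG2 cells transiently transfected with multiplexed GAL4-UAS reporter units and exogenous NR-GAL4 chimeras; 24 h chemical exposure with 3 nM 6-alpha-fluorotestosterone and 1.5 nM norgestrel present. Reporter mRNA measured by RT-PCR, FAM labelling, HpaI digestion, capillary electrophoresis; gain-of-signal versus DMSO.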

Assay [16] has as its target frog Thyroid hormone Receptor alpha (TRa), thra-a (gene 397942) (UniProt P15204). Nature of the assay: ATG_frTRa_XSP2: Attagene TRANS-FACTORIAL Multi-Species (XSP2) HepG2 Assay for frog Thyroid hormone Receptor alpha (TRa) (AID 2283839). A digest of the protocol:
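HepG2 transiently transfected with multiplexed GAL4-UAS reporters driven by frog TRa-Gal4 chimeras; 24 h chemical exposure. Reporter mRNA quantified by RT-PCR, FAM labelling, HpaI digestion and capillary electrophoresis; gain of signal versus DMSO.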

Assay [17] concerns the target human Thyroid hormone Receptor beta (TRb), THRB (gene 7068) (UniProt P10828). Nature of the assay: ATG_hTRb_XSP2: Attagene TRANS-FACTORIAL Multi-Species (XSP2) HepG2 Assay for human Thyroid hormone Receptor beta (TRb) (AID 2283840).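 Note: actives raise reporter mRNA so potency reflects agonist-like gain of signal.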 The essentials: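 HepG2 transiently transfected with a multi-species panel including a human TRb–Gal4 chimera driving Gal4-UAS reporters; medium contained 3 nM 6-alpha-fluorotestosterone and 1.5 nM norgestrel. 24 h dosing; RT-PCR/capillary electrophoresis readout; positive-direction fit vs DMSO.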

Assay [18] is described as follows: CCTE_Padilla_ZF_Score.General: CCTE's 144 Hour Post-fertilization zebrafish Assay Score for General Malformation, Padilla Lab (AID 2284411; active = hit-call score of the fitted dose curve at least 0.9, where 1 is the maximum; inactive = score below 0.9). A digest of the protocol:
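Wild-type zebrafish embryos were plated singly at 6-8 hpf in 10% Hanks' and exposed in sealed wells at 26C until rinsed on 5 dpf. At 6 dpf two blinded assessors scored mortality, hatching and malformations by stereomicroscopy; gain-of-signal versus DMSO.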

Assay [19] addresses human Norepinephrine Transporter (NET), SLC6A2 (gene 6530) (UniProt P23975). Nature of the assay: NVS_TR_hNET: NovaScreen (NVS) Transporter Assay for human Norepinephrine Transporter (NET) (AID 2283377).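 Note: cell-free membrane protein extracted from CHO cells expressing human NET.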 The essentials: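 Radioligand binding to human NET in cell-free CHO-derived protein preparations, read by filter-based scintillation counting 1 hour after dosing. Loss of signal versus DMSO baseline indicated displacement; primary screening in duplicate at 25 uM, actives then titrated.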

The next assay concerns the target PGR (gene 5241) (UniProt P06401). Nature of the assay: TOX21_PR_BLA_Followup_Agonist_ratio: Tox21 HEK293 Progesterone Receptor (PR) Agonism Beta-lactamase Follow-Up Assay, Ratio (AID 2283933). The essentials: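 PR-UAS-bla HEK293T cells (GAL4-UAS beta-lactamase reporter) in medium with 2% charcoal-stripped FBS received compounds after 6 hr at 37C, then incubated 16 hr. LiveBLAzer FRET substrate added, 2 hr room temperature; cleaved/uncleaved (ch2/ch1) ratio fitted upward versus DMSO.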

Structures are written as SMILES. Records with an inconclusive call do not appear. Activity calls are given as the source filed them. Rule for the calls, unless noted: active = hit-call score of the fitted dose curve at least 0.9, where 1 is the maximum; inconclusive = response in the unintended direction; inactive = score below 0.9.

Chain of zebrafish Thyroid Hormone Receptor alpha (TRa), thraa (gene 30670) (Q98867 whole entry, looked up, the tested form may be a part): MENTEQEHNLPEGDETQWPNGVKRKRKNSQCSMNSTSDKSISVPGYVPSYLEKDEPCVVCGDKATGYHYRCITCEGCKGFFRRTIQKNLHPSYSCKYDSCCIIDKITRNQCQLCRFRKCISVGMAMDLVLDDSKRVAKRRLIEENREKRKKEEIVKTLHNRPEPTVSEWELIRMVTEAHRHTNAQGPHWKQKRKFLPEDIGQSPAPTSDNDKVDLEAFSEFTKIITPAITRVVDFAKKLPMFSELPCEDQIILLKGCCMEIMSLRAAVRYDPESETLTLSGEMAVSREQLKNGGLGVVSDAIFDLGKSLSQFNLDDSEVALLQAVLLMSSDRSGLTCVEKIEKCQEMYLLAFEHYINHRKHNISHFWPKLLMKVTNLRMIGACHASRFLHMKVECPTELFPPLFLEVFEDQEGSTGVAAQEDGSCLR
Chain of human Thyroid hormone Receptor beta (TRb), THRB (gene 7068) (P10828 whole entry, looked up, the tested form may be a part): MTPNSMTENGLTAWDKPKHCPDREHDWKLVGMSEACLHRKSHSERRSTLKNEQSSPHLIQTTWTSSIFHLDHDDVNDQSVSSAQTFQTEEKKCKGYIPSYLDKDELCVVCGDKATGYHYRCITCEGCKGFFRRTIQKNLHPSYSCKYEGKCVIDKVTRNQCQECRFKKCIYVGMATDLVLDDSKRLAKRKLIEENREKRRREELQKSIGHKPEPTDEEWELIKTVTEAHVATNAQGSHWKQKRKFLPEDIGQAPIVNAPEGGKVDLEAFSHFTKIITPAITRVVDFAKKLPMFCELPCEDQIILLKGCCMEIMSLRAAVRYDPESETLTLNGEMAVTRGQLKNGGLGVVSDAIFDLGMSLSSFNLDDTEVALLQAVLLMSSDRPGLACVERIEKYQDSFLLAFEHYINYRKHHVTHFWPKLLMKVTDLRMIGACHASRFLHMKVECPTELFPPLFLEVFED
Chain of human Thyroid hormone Receptor alpha (TRa), THRA (gene 7067) (P10827 whole entry, looked up, the tested form may be a part): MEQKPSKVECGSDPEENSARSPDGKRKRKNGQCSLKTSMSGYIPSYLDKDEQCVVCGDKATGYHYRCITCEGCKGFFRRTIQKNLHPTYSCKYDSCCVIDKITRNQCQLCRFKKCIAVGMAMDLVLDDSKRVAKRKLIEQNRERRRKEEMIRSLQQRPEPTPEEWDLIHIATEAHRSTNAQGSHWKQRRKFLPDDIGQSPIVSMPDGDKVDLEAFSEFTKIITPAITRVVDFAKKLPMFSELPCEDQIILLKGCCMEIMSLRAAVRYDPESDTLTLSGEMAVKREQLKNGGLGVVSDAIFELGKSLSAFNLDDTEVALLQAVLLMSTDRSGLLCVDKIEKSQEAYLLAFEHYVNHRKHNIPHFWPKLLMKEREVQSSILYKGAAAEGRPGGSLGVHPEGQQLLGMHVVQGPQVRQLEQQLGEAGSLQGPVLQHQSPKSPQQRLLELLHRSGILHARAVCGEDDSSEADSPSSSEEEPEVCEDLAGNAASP
Chain of PGR (gene 5241) (P06401 whole entry, looked up, the tested form may be a part): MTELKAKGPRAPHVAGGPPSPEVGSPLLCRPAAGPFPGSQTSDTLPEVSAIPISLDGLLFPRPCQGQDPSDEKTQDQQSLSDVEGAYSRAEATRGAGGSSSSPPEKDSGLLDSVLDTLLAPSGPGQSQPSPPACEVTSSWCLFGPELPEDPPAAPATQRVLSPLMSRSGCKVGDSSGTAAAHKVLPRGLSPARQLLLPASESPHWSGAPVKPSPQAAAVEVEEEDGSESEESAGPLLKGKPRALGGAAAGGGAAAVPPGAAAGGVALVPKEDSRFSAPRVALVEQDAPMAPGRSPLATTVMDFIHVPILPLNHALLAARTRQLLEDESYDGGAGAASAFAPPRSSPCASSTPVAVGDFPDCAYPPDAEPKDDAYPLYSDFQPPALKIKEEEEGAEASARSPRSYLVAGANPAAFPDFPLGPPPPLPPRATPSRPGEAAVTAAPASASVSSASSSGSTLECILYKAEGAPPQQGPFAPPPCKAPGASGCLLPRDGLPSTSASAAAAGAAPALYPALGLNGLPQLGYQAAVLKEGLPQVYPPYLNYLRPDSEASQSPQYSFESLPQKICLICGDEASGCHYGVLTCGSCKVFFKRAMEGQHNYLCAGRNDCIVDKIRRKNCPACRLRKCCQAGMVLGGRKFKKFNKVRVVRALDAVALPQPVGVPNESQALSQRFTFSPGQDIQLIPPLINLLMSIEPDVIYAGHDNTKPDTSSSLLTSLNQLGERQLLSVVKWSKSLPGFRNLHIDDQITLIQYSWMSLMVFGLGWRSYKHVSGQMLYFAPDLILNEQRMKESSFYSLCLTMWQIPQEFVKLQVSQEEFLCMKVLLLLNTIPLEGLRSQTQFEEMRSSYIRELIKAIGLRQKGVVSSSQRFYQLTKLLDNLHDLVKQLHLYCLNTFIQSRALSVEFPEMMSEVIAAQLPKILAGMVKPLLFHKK
Chain of human Norepinephrine Transporter (NET), SLC6A2 (gene 6530) (P23975 whole entry, looked up): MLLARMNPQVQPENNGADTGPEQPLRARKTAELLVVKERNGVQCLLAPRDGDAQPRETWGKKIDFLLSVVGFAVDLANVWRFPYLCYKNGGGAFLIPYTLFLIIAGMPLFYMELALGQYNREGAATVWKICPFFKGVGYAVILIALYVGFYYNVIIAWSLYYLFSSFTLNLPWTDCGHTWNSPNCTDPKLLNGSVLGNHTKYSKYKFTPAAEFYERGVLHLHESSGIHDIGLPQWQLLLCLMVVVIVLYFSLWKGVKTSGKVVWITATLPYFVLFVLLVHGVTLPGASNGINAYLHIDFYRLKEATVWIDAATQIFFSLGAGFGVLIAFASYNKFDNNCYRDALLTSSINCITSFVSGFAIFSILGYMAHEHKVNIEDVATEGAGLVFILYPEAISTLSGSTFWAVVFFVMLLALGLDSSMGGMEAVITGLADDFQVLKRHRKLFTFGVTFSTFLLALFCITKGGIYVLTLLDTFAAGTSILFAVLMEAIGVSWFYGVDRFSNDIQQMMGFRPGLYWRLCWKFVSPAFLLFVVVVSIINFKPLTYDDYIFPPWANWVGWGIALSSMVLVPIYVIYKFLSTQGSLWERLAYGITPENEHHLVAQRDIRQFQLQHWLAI
Chain of zebrafish Thyroid Hormone Receptor beta (TRb), thrb (gene 30607) (Q9PVE4 whole entry, looked up, the tested form may be a part): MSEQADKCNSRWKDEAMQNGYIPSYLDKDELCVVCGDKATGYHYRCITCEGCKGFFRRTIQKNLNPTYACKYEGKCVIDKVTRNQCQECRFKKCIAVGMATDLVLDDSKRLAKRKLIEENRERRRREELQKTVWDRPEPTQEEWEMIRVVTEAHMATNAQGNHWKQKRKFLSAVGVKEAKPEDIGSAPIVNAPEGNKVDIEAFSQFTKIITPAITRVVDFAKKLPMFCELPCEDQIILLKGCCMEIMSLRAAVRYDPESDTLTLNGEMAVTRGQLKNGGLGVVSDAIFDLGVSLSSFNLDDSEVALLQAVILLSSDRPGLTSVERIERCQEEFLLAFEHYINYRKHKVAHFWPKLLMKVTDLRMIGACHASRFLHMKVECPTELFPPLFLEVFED
Chain of frog Thyroid hormone Receptor alpha (TRa), thra-a (gene 397942) (P15204 whole entry, looked up, the tested form may be a part): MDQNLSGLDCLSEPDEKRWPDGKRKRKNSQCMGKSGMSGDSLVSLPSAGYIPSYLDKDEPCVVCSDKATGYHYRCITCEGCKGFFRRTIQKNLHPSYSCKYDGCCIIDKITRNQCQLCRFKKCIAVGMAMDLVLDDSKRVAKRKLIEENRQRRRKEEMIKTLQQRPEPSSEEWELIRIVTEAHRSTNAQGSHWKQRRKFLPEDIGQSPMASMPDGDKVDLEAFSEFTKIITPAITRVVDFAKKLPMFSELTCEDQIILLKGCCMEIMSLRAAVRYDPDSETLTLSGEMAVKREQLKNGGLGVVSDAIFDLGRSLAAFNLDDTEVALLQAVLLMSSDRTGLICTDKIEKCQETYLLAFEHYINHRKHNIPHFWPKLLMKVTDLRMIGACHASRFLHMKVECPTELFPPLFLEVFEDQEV
Chain of chicken Estrogen Receptor (ESR1), ESR1 (gene 396099) (P06212 whole entry, looked up, the tested form may be a part): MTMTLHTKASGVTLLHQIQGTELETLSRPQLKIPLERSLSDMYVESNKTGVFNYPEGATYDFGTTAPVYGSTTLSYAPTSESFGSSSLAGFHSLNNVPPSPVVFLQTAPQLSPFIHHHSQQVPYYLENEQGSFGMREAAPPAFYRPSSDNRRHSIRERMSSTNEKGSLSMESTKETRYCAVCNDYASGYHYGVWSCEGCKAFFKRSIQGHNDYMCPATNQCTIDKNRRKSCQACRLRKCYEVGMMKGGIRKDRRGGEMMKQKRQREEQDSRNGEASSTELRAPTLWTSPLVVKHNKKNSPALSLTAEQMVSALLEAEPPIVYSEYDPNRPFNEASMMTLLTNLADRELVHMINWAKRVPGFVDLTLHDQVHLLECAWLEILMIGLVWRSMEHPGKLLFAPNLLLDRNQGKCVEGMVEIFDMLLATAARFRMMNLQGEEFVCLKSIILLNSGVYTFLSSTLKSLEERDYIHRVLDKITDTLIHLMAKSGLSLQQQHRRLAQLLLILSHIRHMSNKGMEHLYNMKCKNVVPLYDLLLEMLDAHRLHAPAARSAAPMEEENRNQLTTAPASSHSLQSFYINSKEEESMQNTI

Turning to `CC(C)CCCCCCCOC(=O)c1ccccc1C(=O)OCCCCCCCC(C)C`, the result in assay [1], in assay [2], in assay [3], in assay [4], in [5] and in assay [6] was inactive. The outcome in assay [7], in [8], in [9], in assay [10], in assay [11] and in assay [12] was inactive. In addition, the compound was called inactive in assay [13], in [15], in assay [16], in assay [17] and in assay [18]. Moreover, the AC50 in [14] is 100 µM (active).

Consider `CC(=O)/C=C/c1ccccc1`, for which the AC50 in [19] is 19.9 µM (active).

As to `C[C@]12CC[C@H]3[C@@H](CC[C@@]45O[C@@H]4C(O)=C(C#N)C[C@]35C)[C@@H]1CC[C@@H]2O`, the outcome in the assay with PGR (gene 5241) was inactive.

Regarding `O=C1C(Cl)=C(Cl)C(=O)C(Cl)=C1Cl`, the outcome in assay [18] was inactive.

As for `N#Cc1cc(I)c(O)c(I)c1`, the outcome with PGR (gene 5241) was inactive.

Turning to `CC(C)(C)C(O)C(Oc1ccc(-c2ccccc2)cc1)n1cncn1` (stereo not given), in assay [19], the AC50 is 25 µM (active).

On to `CC(C)(c1cc(Cl)c(O)c(Cl)c1)c1cc(Cl)c(O)c(Cl)c1`, for which the AC50 was 24.3 µM (active) in assay [1]; 23.9 µM (active) in assay [2]; 17.9 µM (active) in assay [7]; 25.7 µM (active) in assay [10]; 5.92 µM (active) in assay [12]. In addition, the outcome in assay [3], in assay [4], in [5], in [6], in [8] and in assay [9] was inactive. Further, the call in [11], in assay [13], in assay [14], in assay [15], in [16] and in assay [17] was inactive.

Source of the values: PubChem BioAssay (EPA / NIEHS).
